Among the test systems are SK-MEL-2 melanoma; EKVX NSCLC; SN12C renal; UO-31 renal; TK-10 renal; ACHN renal; CAKI-1 renal; A498 renal; CCRF-CEM leukemia; MOLT-4 leukemia; SR leukemia; RPMI-8226 leukemia; OVCAR-8 ovarian; OVCAR-5 ovarian; OVCAR-4 ovarian; SK-OV-3 ovarian; IGROV1 ovarian; OVCAR-3 ovarian; HS 578T breast; NCI/ADR-RES ovarian.
Test in all cases: NCI-60 one-dose screen, 48 h (100 = growth as untreated, 0 = no growth, -100 = all killed)
What all share (details): 10 µM unless noted

About 83,000 compounds went through this panel and 20% of them were active in at least one assay; those are over-represented in the sample as a whole.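 Activity criterion: percent growth below 10, measured after cells in 96-well plates were exposed to a single compound concentration for 48 hours.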 Unmarked numbers belong to inactive results. Activity calls are given as the source filed them.

The source of these data is PubChem BioAssay (NCI).

Turning to `Cc1ccc2nc(SCn3nnc4ccccc4c3=O)[nH]c2c1`, the growth in the test with SK-MEL-2 melanoma was 69.5%; in the test with EKVX NSCLC it was 97.1%; with SN12C renal it was 108%; in the test with UO-31 renal, 73.8%; in the test with TK-10 renal it was 196%; with ACHN renal it was 105%. The growth was 93.5% in the test on CAKI-1 renal; 108% in the test on A498 renal; 102% in the test with CCRF-CEM leukemia; 71.2% in the test on MOLT-4 leukemia; 112% in the test on SR leukemia; 94.4% in the test on RPMI-8226 leukemia. The growth in the test on OVCAR-8 ovarian is 109%; with OVCAR-5 ovarian, 89.5%; with OVCAR-4 ovarian, 78.4%; in the test with SK-OV-3 ovarian it was 103%; with IGROV1 ovarian it was 83.7%; in the test on OVCAR-3 ovarian, 104%. Moreover, the growth was 107% with HS 578T breast and 88.8% in the test with NCI/ADR-RES ovarian.

Consider `COc1ccc(/C=C/C(=O)OCC(=O)NNC(=O)c2ccccc2)cc1OC`, for which the growth with SK-MEL-2 melanoma was 68.6%; in the test on EKVX NSCLC, 84.4%; in the test with SN12C renal, 101%; with UO-31 renal it was 80.9%; with TK-10 renal, 121%; in the test with ACHN renal it was 90.2%. Further, the growth with CAKI-1 renal is 83.5%; in the test with A498 renal, 93%; in the test with CCRF-CEM leukemia, 93.8%; with MOLT-4 leukemia, 70.1%; with SR leukemia it was 71.8%; with RPMI-8226 leukemia it was 79.7%. Further, the growth is 102% in the test with OVCAR-8 ovarian; 113% in the test on OVCAR-5 ovarian; 101% in the test on OVCAR-4 ovarian; 113% with SK-OV-3 ovarian; 87.8% in the test with IGROV1 ovarian; 99.8% in the test with OVCAR-3 ovarian. Also, the growth in the test on HS 578T breast is 103%; in the test with NCI/ADR-RES ovarian, 116%.

Take `Nc1ccc(S(=O)(=O)c2ccc(Cl)cc2)cc1`: the growth in the test on SK-MEL-2 melanoma was 98.4%; with EKVX NSCLC it was 94.7%; in the test on SN12C renal, 95.3%; in the test with UO-31 renal, 86.4%; in the test with TK-10 renal, 96.4%; in the test with ACHN renal it was 97.1%. In addition, the growth in the test on CAKI-1 renal is 93.6%; in the test on A498 renal, 108%; in the test on CCRF-CEM leukemia it was 111%; in the test with MOLT-4 leukemia it was 103%; with SR leukemia, 112%; with RPMI-8226 leukemia, 101%. Further, the growth with OVCAR-8 ovarian was 107%; in the test with OVCAR-5 ovarian it was 90.1%; with OVCAR-4 ovarian it was 110%; in the test on SK-OV-3 ovarian it was 109%; with IGROV1 ovarian it was 97.3%; in the test on OVCAR-3 ovarian, 98.8%. Also, the growth is 96% in the test with HS 578T breast and 95.2% in the test with NCI/ADR-RES ovarian.

Take `CCCS(=O)(=O)c1nc(NC2CC2)cc(-c2ccc3c(ccn3C3CC(C)(C)NC(C)(C)C3)c2)n1`: the growth is 54.5% in the test with SK-MEL-2 melanoma; 22.6% with EKVX NSCLC; -77.9% (active) in the test on SN12C renal; -66.1% (active) in the test with UO-31 renal; -56% (active) with TK-10 renal; -90.3% (active) with ACHN renal. Also, the growth is 85.1% with CAKI-1 renal; 108% in the test on A498 renal; -13.7% (active) in the test with CCRF-CEM leukemia; 55.9% in the test with MOLT-4 leukemia; -14.5% (active) in the test with SR leukemia; -32.6% (active) with RPMI-8226 leukemia. The growth is -52.8% (active) in the test on OVCAR-8 ovarian; -15.2% (active) in the test with OVCAR-5 ovarian; -70.6% (active) with OVCAR-4 ovarian; 92.6% with SK-OV-3 ovarian; -51% (active) with IGROV1 ovarian; -89.4% (active) in the test on OVCAR-3 ovarian. In addition, the results for the growth with HS 578T breast and in the test with NCI/ADR-RES ovarian were -11.4% (active) and 41.5%, respectively.

For `COc1ncc(-c2ccc3ncnc(Nc4cccc(Cl)c4)c3c2)cc1NS(=O)(=O)C1CC1`, the growth in the test with SK-MEL-2 melanoma is 36.5%; in the test with EKVX NSCLC, 12.3%; in the test with SN12C renal, 31.2%; in the test with UO-31 renal, 22.5%; in the test on TK-10 renal, 1.03% (active); with ACHN renal, 23.9%. For the same molecule, the growth in the test with CAKI-1 renal was 27.8%; in the test with A498 renal, 15.7%; with CCRF-CEM leukemia it was 33.2%; in the test with MOLT-4 leukemia it was -0.986% (active); in the test with SR leukemia, 46.9%; in the test with RPMI-8226 leukemia, 26.7%. In addition, the growth in the test on OVCAR-8 ovarian was 41.7%; in the test with OVCAR-5 ovarian, 28%; in the test on OVCAR-4 ovarian it was 34.8%; in the test with SK-OV-3 ovarian, 8.08% (active); in the test on IGROV1 ovarian, -38.6% (active); with OVCAR-3 ovarian, 20.1%. Moreover, the values for the growth in the test on HS 578T breast and in the test with NCI/ADR-RES ovarian were 13.6% and 40.8%, respectively.

In the case of `CN(C)CCCNC(=O)C(c1ccccc1)c1ccccc1`, the growth in the test on SK-MEL-2 melanoma is 95.6%; in the test with EKVX NSCLC it was 106%; with SN12C renal it was 96.8%; in the test on UO-31 renal, 84.1%; with TK-10 renal, 88.2%; in the test on ACHN renal, 93.5%. Further, the growth is 99.5% with CAKI-1 renal; 104% in the test on A498 renal; 100% in the test with CCRF-CEM leukemia; 85.3% in the test with MOLT-4 leukemia; 105% in the test with SR leukemia; 101% in the test on RPMI-8226 leukemia. Besides, the growth in the test on OVCAR-8 ovarian was 102%; in the test on OVCAR-5 ovarian, 111%; in the test with OVCAR-4 ovarian, 118%; with SK-OV-3 ovarian it was 112%; with IGROV1 ovarian, 117%; in the test with OVCAR-3 ovarian it was 113%. For the same molecule, the growth with HS 578T breast was 110%; in the test with NCI/ADR-RES ovarian, 97.7%.

For the molecule `CSc1ccccc1C#C/C=C\C#Cc1ccccc1N1CCCC1=O`, the growth with SK-MEL-2 melanoma was 35.4%; in the test with EKVX NSCLC, 55.3%; in the test with SN12C renal it was 72.1%; in the test with UO-31 renal it was 23.3%; with TK-10 renal it was 83.1%; with ACHN renal, 57.9%. In addition, the growth with CAKI-1 renal is 70.2%; in the test on A498 renal it was 55.3%; in the test with CCRF-CEM leukemia it was 23.6%; with MOLT-4 leukemia it was 27.4%; in the test on SR leukemia, 12.5%; with RPMI-8226 leukemia, 22.2%. Further, the growth in the test with OVCAR-8 ovarian was 74.9%; in the test with OVCAR-5 ovarian, 72.2%; in the test with OVCAR-4 ovarian, 59.7%; in the test with SK-OV-3 ovarian, 85.8%; with IGROV1 ovarian, -32.2% (active); in the test with OVCAR-3 ovarian, 50.9%. The growth was 98% with HS 578T breast and 41.5% with NCI/ADR-RES ovarian.

In the case of `COc1ccccc1OCC(=O)Nc1sc2c(c1C(N)=O)CCC2`, the growth was 37.5% with SK-MEL-2 melanoma; 99.9% in the test with EKVX NSCLC; 64.2% in the test with SN12C renal; 26.5% with UO-31 renal; 104% with TK-10 renal; 32.2% in the test on ACHN renal. Moreover, the growth in the test with CAKI-1 renal was 63.7%; in the test on A498 renal it was 67.1%; in the test with CCRF-CEM leukemia, 24.3%; in the test on MOLT-4 leukemia, 26%; in the test with SR leukemia, 65.2%; in the test on RPMI-8226 leukemia it was 66.2%. Besides, the growth with OVCAR-8 ovarian was 76.9%; with OVCAR-5 ovarian, 107%; in the test with OVCAR-4 ovarian, 83.2%; with SK-OV-3 ovarian, 69.9%; with IGROV1 ovarian, -10.4% (active); with OVCAR-3 ovarian, 92.1%. Also, the values for the growth in the test on HS 578T breast and in the test on NCI/ADR-RES ovarian were 55.5% and 79.1%, respectively.
